# Compound activity as filed in PubChem.
# Shown are actives, neighbours in structure and some others; about 7.4% of the full set was active somewhere.
# FLuc modulator = qHTS profiling assay for firefly luciferase inhibitor/activator using purifed enzyme and Km concentrations of substrates (counterscreen for miR-21 project) | purified FLuc, Km substrates, luminescence inhibition | Potency, µM (doses to about 57.5 µM), inactives show at the top dose activity change, negative = inhibition, hits mostly inhibitors | 360,000 tested, 6.9% active;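 also: plate controls were vehicle for no effect and reference inhibitor for full effect; nearly all actives have a fitted effect of over 55% in size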
# Target sequence (P08659 whole entry, looked up): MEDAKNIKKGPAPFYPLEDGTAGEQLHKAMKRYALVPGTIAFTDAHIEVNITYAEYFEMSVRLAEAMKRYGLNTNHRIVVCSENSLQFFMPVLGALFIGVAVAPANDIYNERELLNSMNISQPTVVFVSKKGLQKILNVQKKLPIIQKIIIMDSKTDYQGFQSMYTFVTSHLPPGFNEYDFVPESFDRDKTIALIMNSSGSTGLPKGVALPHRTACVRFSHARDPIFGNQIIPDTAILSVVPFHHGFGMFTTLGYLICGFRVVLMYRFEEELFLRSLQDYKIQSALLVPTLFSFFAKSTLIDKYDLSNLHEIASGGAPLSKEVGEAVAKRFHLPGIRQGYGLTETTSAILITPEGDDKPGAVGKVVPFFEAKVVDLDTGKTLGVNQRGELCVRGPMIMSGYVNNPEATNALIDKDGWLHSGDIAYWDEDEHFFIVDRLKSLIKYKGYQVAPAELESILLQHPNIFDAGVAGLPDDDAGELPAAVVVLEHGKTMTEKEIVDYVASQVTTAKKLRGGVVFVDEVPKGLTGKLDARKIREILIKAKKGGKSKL
#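 Purified P. pyralis luciferase, 10 nM final, with Km-level 10 uM D-luciferin and 10 uM ATP in 50 mM Tris acetate pH 7.5, 10 mM Mg acetate, 0.01% Tween-20, 0.05% BSA; 6-point qHTS titration about 60 µM downward; luminescence read.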
# NPC1 promoter act = qHTS Assay for NPC1 Promoter Activators. Huh7 NPC1 promoter luciferase reporter, 24 h. Potency, µM (series often up to 9.22 µM), inactives show at the highest dose activation, usual class: activators. 320,000 tested, 2.4% active. AID 485313, 2010; also: % of control where 0% means no effect; nearly all actives have a fitted effect of over 60% in size
#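 Quantitative HTS used a cell-based reporter: Huh7 cells stably bearing the NPC1 promoter upstream of luciferase were treated with compounds for 24 h, and promoter activation was read as luminescence.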
# ELG1 genotox = qHTS screen for small molecules that induce genotoxicity in human embryonic kidney (HEK293T) cells expressing luciferase-tagged ELG1; HEK293T ELG1-luciferase reporter, luminescence, 16 h; Potency, µM (top dose mostly 46 µM), for the others: at the highest dose activity change, positive = activation, most hits filed as activators; 330,000 tested, 1.3% active; AID 504466, 2011; also: % of control where 0% means no effect; nearly all actives have a fitted effect of over 60% in size
#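 Cells (2,000/well) expressing the ELG1-luciferase fusion are dosed by pin tool and kept 16 hr at 37 °C, 5% CO2. Signal comes from ONE-Glo luciferase reagent after 30 min at room temperature.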
# Rab9 prom act = qHTS Assay for Rab9 Promoter Activators; Huh7 Rab9 promoter-luciferase reporter, luminescence, 24 h; Potency, µM (titrated, usually from 9.22 µM), for inactives: top-dose activation, negative = inhibition, usual class: activators; 320,000 tested, 2.8% active; AID 485297, 2010; also: % of control where 0% means no effect; nearly all actives have a fitted effect of over 60% in size
#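 Rab9 promoter-driven luciferase in stably transfected Huh7 cells; 1500 cells/well rested 2 h, exposed to compound in DMSO for 24 h at 37 °C, 5% CO2. Luminescence read 10 min after adding luciferase reagent at ambient temperature.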
# SMN2 splice enh = qHTS Assay for Enhancers of SMN2 Splice Variant Expression; Potency, µM (doses to about 46.1 µM), for the others: at the top dose activity change, positive = activation, most hits filed as activators; 210,000 tested, 2.8% active; HEK293 SMN2-luciferase splicing reporter, luminescence, 30-36 h; also: % of control where 0% means no effect; nearly all actives have a fitted effect of over 55% in size
#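 HEK293 cells carry an SMN2 minigene-luciferase reporter in which exon 7 inclusion puts luciferase in frame. Cells were seeded at 2000 cells/well, attached for 10-12 hours, then exposed to compounds for 30-36 hours at 37C before ONE-Glo luminescence.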
# Starred values were filed as active, the others as inactive; u = inconclusive; x = not tested or not shown; [ ] = dose if it differs, or a comment. Calls follow the shape of the dose curve; as a rule, active = well fitted curve in the direction sought with a large enough effect; inconclusive = small, poorly fitted or top-dose-only effect, or another doubt; inactive = no such curve, though single readings can be large; an effect the other way counts as inactive or inconclusive. Potency is read from the fitted curve at half-maximal effect.
SMILES,FLuc modulator,NPC1 promoter act,ELG1 genotox,Rab9 prom act,SMN2 splice enh
Cc1cc(C)cc(NC(=O)CN2C(=O)CCc3cc(S(=O)(=O)N4CCCCC4)ccc32)c1,-7%,x,x,x,x
Cc1ccccc1-n1sc2cc(F)ccc2c1=O,11µM*,10%,-10%,5%,-48%
CN=c1scc(C)n1/N=C/c1ccc(O)cc1,3µM*,3.2µM*,3.2µM*,2.2µM*,u
Cc1nc2ccccn2c1C(=O)N/N=C/c1ccccc1,-11%,-2%,1%,-4%,x
CC(/C=N/NC(=O)c1cccs1)=C\c1ccccc1,2.1µM*,1µM*,8%,0.79µM*,4µM*
c1ccc(SCc2nc(-c3cccnc3)no2)cc1,11µM*,2µM*,3.7µM*,1.4µM*,11µM*
CN(CC(=O)Nc1cccc(F)c1)C(=O)c1cn2ccccc2n1,3%,0%,2%,-2%,x
COc1ccc(-n2nc(C(=O)N(C)c3cc(Cl)ccc3OC)c3c4ccccc4n(C)c3c2=O)cc1,0%,x,x,x,-3%
CC(C)CN1CCCC2(CCN(C(=O)c3cccc(F)c3)CC2)C1,x,x,x,x,-10%
CC(C)CC(=O)Nc1nnc(S(=O)(=O)N(CC(C)C)c2ccccc2)s1,0.85µM*,x,x,x,x
COCOc1c2c(c(OCOC)c3c(OCOC)cccc13)/C(=N/NS(C)(=O)=O)C1=C2CCCC1,x,x,x,x,0%
CCOC(=O)CNC(=O)c1cc2c(=O)n(CC)c3ccccc3c2s1,4%,x,x,x,8%
COc1ccc(-c2nc(SCC(=O)NC3CCCCC3)n[nH]2)cc1,15µM*,-10%,-4%,-3%,x
O=C(c1cc2ccccc2oc1=O)N(Cc1ccccc1)C1CCS(=O)(=O)C1 (stereo unspecified),21µM*,u,u,u,-6%
CCOC(=O)C1CCN(c2nc(C)cc(C)c2C#N)CC1,3%,-2%,-1%,-2%,-1%
CSc1ccc(CCNC(=O)C2CCN(c3nc4ccccc4nc3C(F)(F)F)CC2)cc1,2%,x,x,x,x
O=[N+]([O-])c1ccc2nc(-c3ccc(Cl)cc3)n(OCc3ccccc3)c2c1,12µM*,u,u,u,2%
CCC(C)Nc1sc(S(=O)(=O)CC)nc1S(=O)(=O)c1ccc(C)cc1 (stereo unspecified),6%,x,x,x,1%
COc1ccc(NC(=O)c2ccc(=O)oc2)cc1,u,17%,0%,7%,-2%
Cc1cccc(C)c1Nc1c(-c2ccc(N3CCOCC3)cc2)nc2cnccn12,u,-2%,5%,-2%,x
O=C(Nc1cccc(-c2nc3cccnc3s2)c1)c1cccc(Br)c1,0%,x,x,x,x
CCOc1ccc(C(=O)NCC(c2ccc(Cl)cc2)N2CCCCC2)cc1 (stereo unspecified),-1%,x,x,x,x
COC(=O)[C@@H](NC(=O)N1CCc2nc(-c3ccccc3)c3c(c2C1)CO[C@@H](C)C3)C(C)C,x,x,x,x,4%[9.22 µM]
COc1ccccc1NC(=O)Nc1ccc(N2CCOCC2)cc1,17µM*,u,u,u,112%
CCc1ccc(CNC(=O)C(CC)n2nc(C)c3c(C)n(-c4ccccc4)nc3c2=O)cc1 (stereo unspecified),-17%,x,x,x,x
SMILES,FLuc modulator,NPC1 promoter act,ELG1 genotox,Rab9 prom act,SMN2 splice enh
O=C(Nc1ccc(OCC(F)(F)C(F)F)c(C(F)(F)F)c1)c1ccccc1O,21µM*,0%,14%,-35%,-30%
COc1ccc2cc3cc(C(=O)NCCCN4CCc5ccccc5C4)sc3nc2c1,9.5µM*,u,7%,4.5µM*,16µM*
COc1ccccc1N1CCN(/N=C/c2cccc(OC)c2O)CC1,7.6µM*,u,u,u,25µM*
N#Cc1cc2c(nc1SCC(=O)Nc1sc3c(c1C#N)CCC3)CCC2,2%,u,13%,u,5%
O=C1CN(C(=O)COC(=O)CCC(=O)c2ccc(Cl)cc2)c2ccccc2N1,x,x,-2%,x,x
O=C(NCc1ccccc1Br)c1ccc2nc(N3CCCCC3)sc2c1,u,x,x,x,9%
CCOc1ccc(C(=O)/C=C/c2ccccc2C(F)(F)F)cc1,5.4µM*,14%,1%,10%,-11%
O=[N+]([O-])c1ccc(O)c(C=Nc2ccc3nc(-c4ccccc4)[nH]c3c2)c1,5.4µM*,u,u,3.2µM*,10%[1.84 µM]
COCCNC(=O)CSc1nnc(NC(=O)Nc2ccc(C)cc2)s1,12µM*,x,x,x,x
COc1cccc(Cc2nc3ccccc3nc2SCC(=O)Nc2ccccc2F)c1,-8%,x,x,x,x
CC(C)Oc1ccc2c(=O)cc(-c3ccccc3)oc2c1,x,x,x,x,6.3µM*
COC(=O)CC(=O)CSc1nc2c(cc1C#N)CCC2,13µM*,2%,27%,20%,1.3µM*
CC(=O)COc1ccc2c(C)c(C)c(=O)oc2c1,1%,6%,u,u,-7%
Cc1cc(OCC(=O)Nc2sc3c(c2C(N)=O)CCCC3)ccc1C(C)C,0%,x,x,x,-2%
COc1ccc(-n2nc(C(=O)NCC(=O)N3CCN(Cc4ccccc4)CC3)c3ccccc3c2=O)c(OC)c1,u,0%,1%,0%,x
CCCc1nn2c(=O)cc(COC(=O)c3ccccc3NC(=O)C3CCCCC3)nc2s1,-6%,x,x,x,x
Cc1noc(C)c1CSc1nc2ccccc2[nH]1,-2%,-2%,u,0%,6%
CCCc1ccc(OC(C)c2nc(-c3ccc(-n4cccc4)cc3)no2)cc1 (stereo unspecified),-6%,x,x,x,-24%
CC(=O)Nc1cccc(C(=O)NCCc2ccco2)c1,u,u,23µM*,u,x
COc1cccc(/C=N/n2c(C)nc3ccccc32)c1OC,u,0%,-3%,-3%,-48%
N#Cc1c(/N=C/c2cccs2)sc2c1CCCCC2,0.38µM*,3.5µM*,0.52µM*,2µM*,-24%
CNC(=O)c1c(NC(=O)c2ccco2)sc2c1CCC2,u,14%,-1%,u,x
CCc1nn2c(=O)cc(COC(=O)CNC(=O)COc3ccc(C)cc3)nc2s1,-4%,x,x,x,x
Cc1ccc(C(=O)N/N=C/c2c[nH]c3ccccc23)o1,24µM*,18%,u,26%,x
CCN(CC)S(=O)(=O)c1cccc(N=Nc2c(O)c3ccccc3oc2=O)c1,27µM*,28%,-2%,16%,x
O=C(/C=C/c1cccs1)c1ccc(N2CCOCC2)cc1,0.24µM*,3.5µM*,u,2.2µM*,255%
CC(NS(=O)(=O)c1ccc2c(c1)CCN2C(=O)CCCC(=O)O)c1ccccc1 (stereo unspecified),4%,x,x,x,-4%
Cc1ccc(NC(=O)c2ccco2)cc1C,9.5µM*,2.8µM*,u,4µM*,16µM*
COc1ccc(NC(=O)c2oc3ccccc3c2NC(=O)C2CCCO2)cc1OC (stereo unspecified),u,24%,0%,u,u
